Results on 40 compounds are retold here after ChEMBL document CHEMBL3988442, “University of Dundee, Small-Polar-MMV Screening Library” (2021).

For the assay, the target named is AMP-activated protein kinase, AMPK (Homo sapiens) (UniProt P54646+O43741+P54619+Q9UGJ0+Q9Y478+Q13131+Q9UGI9). Briefly: AMP-dependent Kinase enzyme assay. An in vitro enzyme assay that detects ADP turnover that is directly proportional to AMPK activity. This uses naive AMPK that is activated during the assay with MK-8722. Type of assay: functional. Conditions: 30 µM. Set-up: scale not given: direction of the effect not stated beside the values.
Regarding `Cc1cn[nH]c1C1COCCN1Cc1ccsc1` (stereo not given), the Percent Effect came to 14.3%.

Regarding `O=C(Nc1ccc(-n2ccc(C(=O)O)n2)cc1)c1ccccc1`, the Percent Effect is 4.07%. Then `Cc1cc(C(=O)N(C)C2CCS(=O)(=O)C2)c2ccc(F)cc2n1` (stereo not given), with -7.82%; and `CCS(=O)(=O)NCc1nc(C)cc(N2CCOCC2)n1`, with 0.985%.

As for `O=C(CCc1nc(-c2cccnc2)no1)NCC1CCN(C2CC2)C1` (stereo not given), the Percent Effect is -2.6%. Then `Oc1cccc(CNCc2ccc(-n3cncn3)nc2)c1`, with 2.63%; and `Cc1cc(=O)c2cc(F)ccc2n1CC(=O)O`, with 7.06%; and `CCC(=O)c1cccc(S(=O)(=O)NC(C)C#N)c1` (stereo not given), with -2.44%. As to `CCc1ccccc1OCCN(C)C(=O)CCN1CCCCO1`, the Percent Effect is 0.981%.

For the compound `CC(O)CN1CCN(Cc2coc(-c3cccc(Cl)c3)n2)CC1` (stereo not given), the Percent Effect was -7.56%.

In the case of `CCc1nnc(C(C)N2CCN(CCC(C)(C)C)CC2)o1` (stereo not given), the Percent Effect was determined as 8.59%.

`Cn1nccc1-c1cccc(CC2CCN(S(C)(=O)=O)C2)n1` (stereo not given): the Percent Effect is 8.3%. Then `Cc1ccc(N2CCCC(N(C)c3nn4cc(C)nc4s3)C2)nn1` (stereo not given), with 33%; and `CSc1ccc(NC(=O)Cn2cc(NC(C)=O)cn2)cc1`, with -11.9%; and `C=C(C)COc1cccc(CNCc2nc3ccccc3c(=O)[nH]2)c1`, with 1.56%. Turning to `CC(NC(=O)C(C)(C)C)c1cc(O)nc(-c2cccnc2)n1` (stereo not given), the Percent Effect was determined as 6.37%. Then `O=C(O)c1ccc(C2CCCN(C(=O)c3ccc[nH]3)C2)cc1` (stereo not given), with 3.76%; and `CSc1ccc(OCCN2CCNC(=O)C2C)cc1` (stereo not given), with 6.4%. For `O=C(O)CCc1cc2n(n1)CCCN(C(=O)c1ccc(Cl)s1)C2` the value was 2.58%; for `NC(=O)c1ccc(CNC(=O)NCc2cc[nH]n2)cc1`, -5.62%; for `Cc1c(C(=O)NC2CCCOC2)nnn1-c1ccc(Cl)cc1F` (stereo not given), 0.0565%. For `CCCn1ccnc1-c1cccc(NC(=O)C2CCCOC2)c1` (stereo not given) the value was -0.71%. With `Cc1ccc(Oc2cc(CN)ccn2)cc1C`, the Percent Effect is -98.1%. Then `CN(CCCc1cnn(C)c1)Cc1cc2n(n1)CCNC2`, with -4.86%; and `Cc1ccc(-c2noc(C3CCN3C(=O)c3c(C)noc3C)n2)s1` (stereo not given), with 5.86%; and `Cc1nnc(SCCNc2cc(C3CC3)ncn2)s1`, with 14.2%. Regarding `CCC(C)(CC(=O)OC)NCc1nc(C)no1` (stereo not given), the Percent Effect is -1.72%.

`CCCn1cc(NC(=O)c2cccc(CN3CC[C@H](O)C3)c2)nn1`: the Percent Effect was -5.04%. Then `CC(C)Cc1noc(CC2CCS(=O)(=O)C2)n1` (stereo not given), with -13.3%.

For `Cn1ccc(C(=O)N2CCC(Cc3ccc4ncccc4c3)CC2)n1`, the Percent Effect worked out at 15.1%. In the case of `OCCc1cc(C2CCCN2c2ncccn2)n[nH]1` (stereo not given), the Percent Effect amounted to 11.9%. For `Cc1nn(C(C)C)c(C)c1CN1CCN(C2CCCCC2)C(=O)C1` the value was 8.49%; for `O=C(NC1CC1)c1cnc2n1CCCC2`, -4.04%; for `CC(OCC1CC1)C(=O)Nc1nccn1Cc1ccccc1` (stereo not given), 5.4%. For `Cc1nc(-n2nc(-c3cccs3)cc2N)[nH]c(=O)c1C` the value was -14.4%; for `CCN(Cc1ccoc1)C(=O)Nc1ccccc1CN(C)C(C)=O`, 2.94%.

Turning to `CN(C(=O)c1ccccn1)c1nnc(C2CCOC2)s1` (stereo not given), the Percent Effect turned out to be 9.22%. Then `O=S(=O)(c1cn[nH]c1)N1CCC(O)(CN2CCC(F)(F)CC2)C1` (stereo not given), with 9.16%.

Take `c1cnc(Nc2ccc(C3CCCCN3Cc3ccncc3)cn2)nc1` (stereo not given): the Percent Effect worked out at 11.1%. Then `CCc1cc(CNC(=O)c2cc(NC(=O)C(C)C)ccc2Cl)[nH]n1`, with 0.911%.
